Most compounds without a hit are left out; they make up all but 2.2% or so of the library.
MOR-DOR inv ag: mu-delta opioid heterodimer inverse agonism | P35372+P41143 | cell-based MOR-DOR heterodimer luminescence | inhibition, % at 9.3 µM | actives 0.21% (n = 340,000); in the data active means inhibition above about 22%, passing the limit was not always enough;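 further: 0% = cells with DMSO and 100% = wells without cells with DMSO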
m5-HT2A agonist: mouse HTR2A agonism via beta-arrestin recruitment; actives 0.66% (n = 360,000); activation, % at 7.6 µM; P35363; CHO-K1 mHTR2A beta-arrestin complementation, luminescence; percent of 30 µM serotonin response;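 active means activation above a run cutoff, the mean activation of all tested compounds plus 3 SD, cut at about 14% in these data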;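 further: 0% = plate median of compound wells and 100% = 30 µM serotonin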
sPLA2-III inh: Blocks human group III sPLA2 activity. Q9NZ20. actives 0.56% (n = 370,000). inhibition, % at 12.2 µM. QFRET BODIPY PC-A2 liposome hydrolysis, fluorescence;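 active means inhibition above mean plus 3 SD of compounds lying within the high and low control bounds, cut at about 19% in these data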;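 further: 0% = median of test compound wells and 100% = no enzyme DMSO wells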
Target sequence (Q9NZ20 whole entry, looked up): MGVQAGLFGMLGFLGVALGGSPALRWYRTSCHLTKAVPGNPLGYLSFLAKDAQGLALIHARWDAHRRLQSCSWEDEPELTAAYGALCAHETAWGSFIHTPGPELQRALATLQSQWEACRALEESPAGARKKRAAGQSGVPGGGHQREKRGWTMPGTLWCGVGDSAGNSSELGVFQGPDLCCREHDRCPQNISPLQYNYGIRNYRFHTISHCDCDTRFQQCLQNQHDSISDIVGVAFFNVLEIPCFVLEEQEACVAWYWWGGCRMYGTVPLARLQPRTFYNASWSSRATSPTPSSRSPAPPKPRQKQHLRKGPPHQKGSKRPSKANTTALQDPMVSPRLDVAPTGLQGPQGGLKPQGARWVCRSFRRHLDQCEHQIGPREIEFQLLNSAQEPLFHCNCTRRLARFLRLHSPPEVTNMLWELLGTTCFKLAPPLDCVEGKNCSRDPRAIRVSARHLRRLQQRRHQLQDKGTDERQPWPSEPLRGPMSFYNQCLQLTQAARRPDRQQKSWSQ
HTR5A inv ag: HTR5A inverse agonism, opioid heterodimer counter-screen; HTR5A cell line, luminescence; actives 0.083% (n = 340,000); inhibition, % at 9.3 µM; P47898; in the data active means inhibition mostly above about 23%, no sharp cut-off; inactive means mostly below about 18%;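 further: 0% = cells with DMSO and 100% = no-cell wells with DMSO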
MOR-DOR ag: agonists of human mu-delta opioid receptor heterodimerization; P35372+P41143; cells, OPRM1-OPRD1 heterodimerization, luminescence; activation, % at 9.3 µM; actives 0.3% (n = 340,000); AID 504326; in the data active means activation above about 18%;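 further: 0% = vehicle-treated cells and 100% = reference agonist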
HTR5A ag ctr: counter-screen for OPRM1-OPRD1 agonists: human HTR5A agonism; HTR5A agonist assay, luminescence, cell-based; activation, % at 9.3 µM; actives 0.61% (n = 340,000); AID 504692; in the data active means activation mostly above about 9.5%, no sharp cut-off; inactive means mostly below about 7.6%;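 further: 0% = cells with vehicle only and 100% = reference agonist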
OPRM1-D1 inv cf: OPRM1-OPRD1 heterodimer inverse agonism, confirmation; inhibition, % at 9.3 µM; cells expressing OPRM1/OPRD1 heterodimer, luminescence; shares compounds with MOR-DOR inv ag; actives 20% (n = 580); AID 504900; in the data active means inhibition above about 32%;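 further: 0% = cells with DMSO and 100% = wells lacking cells with DMSO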
HTR5A inv count: inverse agonist of human HTR5A in OPRM1-OPRD1 counter-screen; shares compounds with MOR-DOR inv ag; HTR5A-expressing cells, luminescence, inverse agonism; inhibition, % at 9.3 µM; 580 tested, under 10 active; AID 504914; call rule not given here;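 further: 0% = cells with DMSO and 100% = no-cell wells with DMSO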
* = called active by the depositor; i = inactive; nt = not tested or not shown.

SMILES | MOR-DOR inv ag | m5-HT2A agonist | sPLA2-III inh | HTR5A inv ag | MOR-DOR ag | HTR5A ag ctr | OPRM1-D1 inv cf | HTR5A inv count
COCC(C)OC(=O)c1c(N)n(CC(C)C)c2nc3ccccc3nc12 (stereo unspecified) | 59* | -6 | -2 | 3 | -11 | 8 | 37* | 12
CN(C)S(=O)(=O)c1cccc(C(=O)Nc2ccccc2[N+](=O)[O-])c1 | 34* | 0 | 12 | 9 | -7 | -1 | 8 | -8
O=C(Cc1c[nH]c2ccccc12)Nc1ccc(Nc2cccnc2)c(-c2cc(F)cc(F)c2)c1 | nt | nt | -47 | nt | nt | nt | nt | nt
O=C(Nc1ccc(NC(=S)NC(=O)c2cccs2)cc1)c1ccccc1 | 10 | -3 | 15 | 18 | -2 | 4 | nt | nt
Cc1ccc2c(c1)N(CCCC(=O)NCc1c(F)cccc1F)C(=O)CO2 | nt | nt | 11 | nt | nt | nt | nt | nt
O=S(=O)(Nc1cccc2ncccc12)c1cccs1 | 47* | -12 | nt | 21 | -10 | -10 | -196 | -13
NC(=S)c1cc2ccc(O)cc2oc1=O | 31* | -1 | 2 | -1 | -5 | -5 | 11 | 1
COCCN(C(=O)CSc1nnc(-c2ccccc2F)n1N)c1c(N)n(Cc2ccccc2)c(=O)[nH]c1=O | 29* | -3 | 3 | -21 | -7 | 8 | -28 | 5
CSCC(=O)Nc1nc(-c2ccc3c(c2)OCCO3)cs1 | -10 | 0 | -5 | -8 | 2 | 3 | nt | nt
CC/C(C)=N\N=C\c1c(O)n(CC)c2cc(C3=NNC(=O)CC3)ccc12 | 31* | 2 | nt | 21 | -7 | -5 | 50* | 15
COc1cccc(C(=O)OCC(=O)c2ccc(S(=O)(=O)N3CCCCC3)cc2)c1OC | 30* | -4 | -69 | 8 | -5 | -3 | -31 | 7
O=C(NC1CCCCN(Cc2cccc(C(F)(F)F)c2)C1=O)c1ccc(Cl)c(Cl)c1 (stereo unspecified) | nt | nt | 5 | nt | nt | nt | nt | nt
Cc1onc(-c2ccccc2)c1C(=O)N1CCN(Cc2ccccc2)CC1 | 10 | 0 | 2 | 6 | -2 | 0 | nt | nt
CC(=O)Nc1cccc(-c2csc(Nc3ccc(Cl)cn3)n2)c1 | 7 | -4 | -25 | 7 | -1 | -1 | nt | nt
CC(=O)OC[C@H]1O[C@@H](n2ccc(=O)[nH]c2=S)C(OC(C)=O)C1OC(C)=O (stereo partly specified) | 10 | 0 | -8 | -2 | -2 | -3 | nt | nt
O=C(CC1(O)C(=O)N(Cc2ccccc2)c2ccccc21)c1ccncc1 (stereo unspecified) | 40* | -3 | 4 | 22 | -8 | -9 | -152 | -117
Cc1ccc(S(=O)(=O)NCC2CN(S(=O)(=O)c3ccc(C)cc3)c3ccccc3C(=O)N2c2ccc(F)cc2)cc1 (stereo unspecified) | nt | nt | -26 | nt | nt | nt | nt | nt
CCCCNc1c(-c2ccc(OC)c(SC(C)CC)c2)nc2ccc(C)cn12 (stereo unspecified) | -77 | 2 | 5 | -14 | 14 | 6 | nt | nt
Cc1ccccc1CN1C(=O)C(O)(CC(=O)c2ccncc2)c2ccccc21 (stereo unspecified) | 45* | 0 | 11 | 3 | -8 | -1 | -84 | -32
C[C@@H]1/C=C/CC(=O)N2[C@H](CC(=O)N[C@@H]1c1ccccc1)C[C@@H](C)[C@H]2c1ccccc1 | nt | nt | -38 | nt | nt | nt | nt | nt
FC(F)(F)c1nc2ccccc2n2c(-c3ccc(Cl)cc3)nnc12 | 31* | 1 | -2 | 9 | -7 | -4 | 14 | 4
C#CCNC(=O)C[C@H]1C(=O)N(CCc2ccc(Cl)cc2)C2=CCCC[C@@]21C(=O)OCC | nt | nt | -6 | nt | nt | nt | nt | nt
COc1ccc(C(=O)O)cc1NC(=S)NC(=O)c1ccc(-c2ccc(Cl)cc2)o1 | 20 | -5 | 0 | 9 | -4 | -1 | nt | nt
O=C(CCC(=O)OCC(=O)c1cccc([N+](=O)[O-])c1)NC1CCCCC1 | 62* | -1 | 8 | -19 | -12 | -5 | -22 | 10
O=C(NC(=S)Nc1ccccc1O)c1cccnc1 | 35* | -6 | 1 | 10 | -7 | -3 | 23 | -9
SMILES | MOR-DOR inv ag | m5-HT2A agonist | sPLA2-III inh | HTR5A inv ag | MOR-DOR ag | HTR5A ag ctr | OPRM1-D1 inv cf | HTR5A inv count
CN(C(=O)c1cccc(NC(=O)Cc2ccc(NC(=O)C3CCN(C(=O)C4CCC4)CC3)cc2)c1)C1CCCCC1 | 11 | 9 | -18 | -11 | -2 | 3 | nt | nt
Cc1ccc(C(=O)OCC(=O)c2ccc(S(=O)(=O)N3CCCCC3)cc2)o1 | 52* | 2 | -32 | 20 | -8 | -7 | i | -11
O=C(c1cccc(I)c1)N1CCC(Oc2cccnc2)CC1 | nt | nt | 3 | nt | nt | nt | nt | nt
Cc1ccc(NC(=O)Cc2ccc(F)cc2)c(S(=O)(=O)N2CCOCC2)c1 | nt | nt | -4 | nt | nt | nt | nt | nt
C=CS(=O)(=O)N(Cc1ccc(F)cc1)C(=C)C(=O)OC | nt | nt | 19 | nt | nt | nt | nt | nt
Cc1ccc(C(=O)COC(=O)CNC(=O)C(c2ccccc2)c2ccccc2)cc1[N+](=O)[O-] | 66* | -3 | 9 | 16 | -12 | -5 | 41* | 12
CC1=C/C(=C(/c2ccc(O)c(C)c2)c2ccccc2S(=O)(=O)O)C=CC1=O | 29* | -6 | -5 | 15 | -7 | -5 | i | -9
CNc1nc(Oc2ccc3sc(C)nc3c2)c2sccc2n1 | nt | 1 | -4 | nt | nt | nt | nt | nt
CC(NC(=O)COc1ccccc1)C(=O)OCC(=O)c1cc2ccccc2o1 (stereo unspecified) | 71* | -9 | -4 | 23 | -13 | -7 | -16 | 2

Assay outcomes deposited in PubChem by The Scripps Research Institute Molecular Screening Center.
